According to PubChem BioAssay AID1159580 (chemical genetic matrix, 2015):
The campaign covered roughly 5,500 compounds. About 2,000 (36%) were called active. Roughly 18% stayed inconclusive and do not appear here. Cut-off read from the data, not from the text of the source: active = normalized growth mostly below about 0.91 (no sharp cut-off); inconclusive = no clear call, values can overlap the other calls; inactive = mostly above about 0.92. This is one part of the list.

Test: chemical genetic growth profiling, strain panel (AID 1159580);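 note: tested at 20 µM; growth read once vehicle control cultures reached saturation at 30 °C; 1 = growth at the plate median or of vehicle wells; lower values mean less growth of the strain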
Conditions: S. cerevisiae deletion strains, growth OD
[1] = locus YAL013W, strain DEP1, active compounds read low
[2] = locus YAL040C, strain CLN3, active compounds read low
[3] = locus YDR363W, strain ESC2, active compounds read low
[4] = locus YER002W, strain NOP16, active compounds read low
[5] = locus YNL153C, strain GIM3, active compounds read low
[6] = locus YNL175C, strain NOP13, active compounds read low
[7] = locus YNL197C, strain WHI3, active compounds read low
[8] = locus YNL224C, strain SQS1, active compounds read low
[9] = locus YOR083W, strain WHI5 (second series), active compounds read low

Measured: normalized growth

N=c1ccn2c(n1)OC1C(O)[C@@H](CO)O[C@H]12 (some centres undefined)
inactive: [1] 0.99 | [2] 1 | [3] 0.986 | [4] 1.01 | [5] 1.02 | [6] 1 | [7] 1 | [8] 1.03 | locus YNL322C, strain KRE1, active compounds read low 1 | [9] 1.03

CC(N)Cc1c[nH]c2ccc(OCc3cccs3)cc12 (centres undefined)
inactive: [1] 1 | [2] 1.02 | [3] 0.984 | [4] 1.02 | locus YGR078C, strain PAC10, active compounds read low 1.01 | locus YJR075W, strain HOC1, active compounds read low 1 | locus YMR307W, strain GAS1, active compounds read low 1.02 | [5] 1.02 | [6] 0.986 | [7] 1.01 | [8] 1.01 | [9] 0.981 | locus YPL055C, strain LGE1, active compounds read low 1 | locus YPL241C, strain CIN2, active compounds read low 1.01
